Hits are enriched below; roughly 7.4% of the tested compounds scored in any of these assays.
ELG1 genotoxic – inducers of genotoxicity in HEK293T ELG1-luciferase cells | HEK293T ELG1-luciferase reporter, luminescence, 16 h | Potency, µM (titrated, usually from 46 µM), for the others: top-dose activity change, positive = activation, most hits filed as activators | 1.3% of 330,000 active | AID 504466; also: % of control where 0% means no effect; nearly all actives have a fitted effect of over 60% in size
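16 hr compound incubation (37 °C, 5% CO2) of HEK293T cells carrying luciferase-tagged ELG1; luciferase then measured by ONE-Glo luminescence after 30 min at RT.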
Rab9 promoter act – activates the Rab9 promoter; Potency, µM (doses to about 9.22 µM), without a hit: at the top dose activation, negative = inhibition, usual class: activators; Huh7 Rab9 promoter-luciferase reporter, luminescence, 24 h; AID 485297; 2.8% of 320,000 active; also: % of control where 0% means no effect; nearly all actives have a fitted effect of over 60% in size
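Huh7 cells stably carrying Rab9 promoter–luciferase reporter, plated 1500 cells/well, compound added after 2 h and incubated 24 h at 37 °C; luciferase luminescence then read after 10 min with detection reagent.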
Luc counter – blocks Kinase-Glo luciferase, a counter-screen artifact; Kinase-Glo luciferase, ATP luminescence, 8 min; Potency, µM (doses to about 38.3 µM), for inactives: top-dose activity change, negative = inhibition, most hits filed as inhibitors; 0.28% of 200,000 active; AID 1379; also: % is scaled to controls: 0 for no effect and ±100 for the full control effect; nearly all actives have a fitted effect of over 60% in size
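Recombinant Kinase-Glo luciferase, 10 uM ATP (linear range), luciferin; imidazole pH 7.2 / KCl / MgCl2 / Tween / BSA buffer; 8 min RT; luminescence.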
NPC1 promoter act – activators of NPC1 promoter; Huh7 NPC1 promoter luciferase reporter, 24 h; Potency, µM (doses to about 9.22 µM), for inactives: at the highest dose activation, hits mostly activators; 2.4% of 320,000 active; also: % of control where 0% means no effect; nearly all actives have a fitted effect of over 60% in size
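Quantitative HTS used a cell-based reporter: Huh7 cells stably bearing the NPC1 promoter upstream of luciferase were treated with compounds for 24 h, and promoter activation was read as luminescence.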
SMN2 splice up – enhancers of SMN2 splice variant expression; HEK293 SMN2-luciferase splicing reporter, luminescence, 30-36 h; Potency, µM (titrated, usually from 46.1 µM), for the others: at the top dose activity change, positive = activation, actives largely listed as activators; 2.8% of 210,000 active; also: % of control where 0% means no effect; nearly all actives have a fitted effect of over 55% in size
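HEK293 cells carry an SMN2 […]–luciferase reporter in which exon 7 inclusion puts luciferase in frame. Cells were plated 10-12 h before compound addition, then incubated 30-36 h at 37C. ONE-Glo luminescence was read; sodium butyrate at 4.5 mM final served as control.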
FLuc counter – counter-screen for miR-21 project: firefly luciferase inhibitors or activators; P08659; purified FLuc, Km substrates, luminescence inhibition; Potency, µM (doses to about 57.5 µM), for inactives: at the highest dose activity change, negative = inhibition, usual class: inhibitors; 6.9% of 360,000 active;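 also: plate controls were vehicle for no effect and reference inhibitor for full effect; nearly all actives have a fitted effect of over 55% in size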
Target sequence (P08659 whole entry, looked up): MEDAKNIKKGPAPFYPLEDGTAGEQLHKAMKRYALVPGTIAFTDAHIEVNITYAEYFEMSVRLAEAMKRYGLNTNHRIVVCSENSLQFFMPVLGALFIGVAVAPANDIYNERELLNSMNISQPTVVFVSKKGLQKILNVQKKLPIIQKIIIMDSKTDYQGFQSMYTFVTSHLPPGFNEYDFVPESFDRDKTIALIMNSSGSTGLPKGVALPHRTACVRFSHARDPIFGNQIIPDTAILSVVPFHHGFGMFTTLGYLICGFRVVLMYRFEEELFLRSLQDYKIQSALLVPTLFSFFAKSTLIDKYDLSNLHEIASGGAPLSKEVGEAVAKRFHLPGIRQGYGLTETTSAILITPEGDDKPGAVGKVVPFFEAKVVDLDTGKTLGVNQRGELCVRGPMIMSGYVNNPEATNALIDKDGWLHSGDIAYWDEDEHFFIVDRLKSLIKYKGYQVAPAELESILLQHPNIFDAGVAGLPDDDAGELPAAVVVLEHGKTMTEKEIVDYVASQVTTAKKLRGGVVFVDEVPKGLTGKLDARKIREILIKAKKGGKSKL
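Biochemical qHTS of compounds, final roughly 60 µM downward over six points, against 10 nM purified firefly luciferase using Km concentrations of substrates (10 uM D-luciferin, 10 uM ATP) in Tris acetate pH 7.5 buffer; luminescence output.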
The depositor's hits bear a star; ? = inconclusive; / = no result shown; [ ] = dose if it differs, or a comment. Calls follow the shape of the dose curve; as a rule, active = well fitted curve in the direction sought with a large enough effect; inconclusive = small, poorly fitted or top-dose-only effect, or another doubt; inactive = no such curve, though single readings can be large; an effect the other way counts as inactive or inconclusive. Potency is read from the fitted curve at half-maximal effect.

SMILES | ELG1 genotoxic | Rab9 promoter act | Luc counter | NPC1 promoter act | SMN2 splice up | FLuc counter
COC(=O)c1cc2c(s1)-c1ccccc1OC2 | 10% | -11% | 0%[39.9 µM] | 8% | 2% | 24µM*
CC(C)c1ccc(/C=C2\SC(=O)N(CC(=O)NCCCn3ccnc3)C2=O)cc1 | ? | 3.5µM* | / | ? | / | 0.6µM*
Cc1cc(NC(=O)C2CCCN(S(=O)(=O)c3cn(C)cn3)C2)ccc1Br (stereo not drawn) | / | / | / | / | / | -3%
Cc1ccc2c(c1)N(C(=O)CCC(=O)N1CCC(C(N)=O)CC1)CCO2 | -1% | -4% | / | -2% | / | 0%
COC(=O)c1ccccc1NC(=O)c1cnc2sc(N3CCOCC3)nn2c1=O | / | / | / | / | / | -5%
CCOc1ccc(OCc2ccc(C(=O)Nc3ccc(Cl)cn3)o2)cc1 | 1% | 28% | 4% | ? | 18µM* | ?
C=CCc1c(C)nc2nc(SCC(=O)Nc3ccc(OCC)cc3)nn2c1C | / | / | / | / | / | -1%
COCCNC(=O)c1cc(-c2ccc(-c3ccccc3)cc2)nc2ccccc12 | -14% | 12% | / | 0% | / | -1%
Cc1cccc(CC(=O)NCC2CCCCC2)c1 | ? | 30% | / | ? | / | ?
O=C(NCCC(NS(=O)(=O)OCC(Cl)(Cl)Cl)c1ccccc1)C(F)(F)F (stereo not drawn) | -5% | -3% | / | 1% | / | 1%

Assay outcomes: PubChem BioAssay, National Center for Advancing Translational Sciences (NCATS)
